Data as given in the supplement of paper PMC10849652.
Of roughly 7,900 targets only a part is listed; those with a hit were picked by preference. About 0.6% of all pairs of compound and target were hits. A number with no mark means an inactive call.

Columns and labels:
Assay in all cases: log2 fold change, soluble protein after heating vs DMSO (PISA); higher = thermal stabilisation; K562 cells, 10 uM, 30 min; active = over 0.2 and 3.5 SD of the protein, either way, in both replicates (recomputed)
[1] = compound: COC1=CC=C(C=C1)CN2C=CC3=C2C=C(C=C3)C(=O)NO
Outline: (§1)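 K562 cells at 2×10^6 cells/mL were exposed to 10 μM compound for 30 min, then aliquots were heated for 3 min across 48°C-58°C, pooled, and extracted in PBS containing 0.5% NP-40 at 4°C. The supernatant after 21,000xg for 90 min was taken as soluble protein and measured by TMTpro 16plex LC-MS/MS with channel sums equalised. Thermal stability is reported relative to control samples, with values from duplicates. Fold changes are given on a log2 scale.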

filanesib = compound: CON(C)C(=O)N1N=C(c2cc(F)ccc2F)S[C@@]1(CCCN)c1ccccc1 [filanesib]
Outline: as §1

zotarolimus = compound: CO[C@H]1C[C@@H]2CC[C@@H](C)[C@@](O)(O2)C(=O)C(=O)N2CCCC[C@H]2C(=O)O[C@H]([C@H](C)C[C@@H]2CC[C@H](n3cnnn3)[C@H](OC)C2)CC(=O)[C@H](C)/C=C(\C)[C@@H](O)[C@@H](OC)C(=O)[C@H](C)C[C@H](C)/C=C/C=C/C=C/1C [zotarolimus]
Outline: as §1

idasanutlin = compound: COc1cc(C(=O)O)ccc1NC(=O)[C@@H]1N[C@@H](CC(C)(C)C)[C@](C#N)(c2ccc(Cl)cc2F)[C@H]1c1cccc(Cl)c1F [idasanutlin]
Outline: as §1

alisertib = compound: COc1cc(Nc2ncc3c(n2)-c2ccc(Cl)cc2C(c2c(F)cccc2OC)=NC3)ccc1C(=O)O [alisertib]
Outline: as §1

[2] = compound: COc1cc2nc(-c3cc(F)ccc3O)nc(N[C@@H]3CNC[C@H]3C(C)(C)O)c2cc1OC
Outline: as §1

gefitinib = compound: COc1cc2ncnc(Nc3ccc(F)c(Cl)c3)c2cc1OCCCN1CCOCC1 [gefitinib]
Outline: as §1

[3] = compound: COc1cccc2cc(-c3nc([C@H]4CC[C@H](C(=O)O)CC4)n4ncnc(N)c34)[nH]c12
Outline: as §1

lapatinib = compound: CS(=O)(=O)CCNCc1ccc(-c2ccc3ncnc(Nc4ccc(OCc5cccc(F)c5)c(Cl)c4)c3c2)o1 [lapatinib]
Outline: as §1

pictilisib = compound: CS(=O)(=O)N1CCN(Cc2cc3nc(-c4cccc5[nH]ncc45)nc(N4CCOCC4)c3s2)CC1 [pictilisib]
Outline: as §1

[4] = compound: CS(=O)(=O)c1ccc(-c2cnc(N)c(C(=O)Nc3ccccc3)n2)cc1
Outline: as §1

crizotinib = compound: C[C@@H](Oc1cc(-c2cnn(C3CCNCC3)c2)cnc1N)c1c(Cl)ccc(F)c1Cl [crizotinib]
Outline: as §1

[5] = compound: C[C@@H]1COCCN1C2=NC(=NC(=C2)C3(CC3)S(=O)(=O)C)C4=C5C=CNC5=CC=C4
Outline: as §1

[6] = compound: C[C@H](C1=CC=C(C=C1)C(=O)NC2=C3C=CNC3=NC=C2)N
Outline: as §1

duvelisib = compound: C[C@H](Nc1ncnc2nc[nH]c12)c1cc2cccc(Cl)c2c(=O)n1-c1ccccc1 [duvelisib]
Outline: as §1

gandotinib = compound: Cc1cc(Nc2cc(CN3CCOCC3)c3nc(C)c(Cc4ccc(Cl)cc4F)n3n2)n[nH]1 [gandotinib]
Outline: as §1

tozasertib = compound: Cc1cc(Nc2cc(N3CCN(C)CC3)nc(Sc3ccc(NC(=O)C4CC4)cc3)n2)n[nH]1 [tozasertib]
Outline: as §1

[7] = compound: Cc1cc(SCc2sc(-c3ccc(C(F)(F)F)cc3)nc2C)ccc1OCC(=O)O
Outline: as §1

doramapimod = compound: Cc1ccc(-n2nc(C(C)(C)C)cc2NC(=O)Nc2ccc(OCCN3CCOCC3)c3ccccc23)cc1 [doramapimod]
Outline: as §1

ispinesib = compound: Cc1ccc(C(=O)N(CCCN)[C@@H](c2nc3cc(Cl)ccc3c(=O)n2Cc2ccccc2)C(C)C)cc1 [ispinesib]
Outline: as §1

Chain of UniProt Q8IZQ5 (Q8IZQ5 whole entry, looked up): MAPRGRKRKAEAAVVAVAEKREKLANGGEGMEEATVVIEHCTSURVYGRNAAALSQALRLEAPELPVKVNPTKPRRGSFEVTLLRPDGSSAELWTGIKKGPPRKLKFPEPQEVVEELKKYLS
Chain of UniProt Q8NEM2 (Q8NEM2 whole entry, looked up): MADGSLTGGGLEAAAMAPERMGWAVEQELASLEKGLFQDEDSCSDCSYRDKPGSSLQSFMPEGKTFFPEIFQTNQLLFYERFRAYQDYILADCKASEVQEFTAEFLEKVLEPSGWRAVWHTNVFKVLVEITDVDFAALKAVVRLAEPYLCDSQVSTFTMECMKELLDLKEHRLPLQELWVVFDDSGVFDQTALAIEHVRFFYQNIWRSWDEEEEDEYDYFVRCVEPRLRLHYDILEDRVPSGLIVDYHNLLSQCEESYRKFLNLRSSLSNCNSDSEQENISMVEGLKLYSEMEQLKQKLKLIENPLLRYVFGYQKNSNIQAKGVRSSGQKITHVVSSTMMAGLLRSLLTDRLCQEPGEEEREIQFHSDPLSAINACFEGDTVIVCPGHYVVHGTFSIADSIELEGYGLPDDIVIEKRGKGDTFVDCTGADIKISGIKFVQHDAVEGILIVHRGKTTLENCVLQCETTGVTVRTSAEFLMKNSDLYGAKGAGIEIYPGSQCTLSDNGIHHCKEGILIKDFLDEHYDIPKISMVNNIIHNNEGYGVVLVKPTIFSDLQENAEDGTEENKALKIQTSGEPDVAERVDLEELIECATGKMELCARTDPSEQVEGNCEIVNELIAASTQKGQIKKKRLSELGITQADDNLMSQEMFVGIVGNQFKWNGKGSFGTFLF
Chain of UniProt O94885 (O94885 whole entry, looked up): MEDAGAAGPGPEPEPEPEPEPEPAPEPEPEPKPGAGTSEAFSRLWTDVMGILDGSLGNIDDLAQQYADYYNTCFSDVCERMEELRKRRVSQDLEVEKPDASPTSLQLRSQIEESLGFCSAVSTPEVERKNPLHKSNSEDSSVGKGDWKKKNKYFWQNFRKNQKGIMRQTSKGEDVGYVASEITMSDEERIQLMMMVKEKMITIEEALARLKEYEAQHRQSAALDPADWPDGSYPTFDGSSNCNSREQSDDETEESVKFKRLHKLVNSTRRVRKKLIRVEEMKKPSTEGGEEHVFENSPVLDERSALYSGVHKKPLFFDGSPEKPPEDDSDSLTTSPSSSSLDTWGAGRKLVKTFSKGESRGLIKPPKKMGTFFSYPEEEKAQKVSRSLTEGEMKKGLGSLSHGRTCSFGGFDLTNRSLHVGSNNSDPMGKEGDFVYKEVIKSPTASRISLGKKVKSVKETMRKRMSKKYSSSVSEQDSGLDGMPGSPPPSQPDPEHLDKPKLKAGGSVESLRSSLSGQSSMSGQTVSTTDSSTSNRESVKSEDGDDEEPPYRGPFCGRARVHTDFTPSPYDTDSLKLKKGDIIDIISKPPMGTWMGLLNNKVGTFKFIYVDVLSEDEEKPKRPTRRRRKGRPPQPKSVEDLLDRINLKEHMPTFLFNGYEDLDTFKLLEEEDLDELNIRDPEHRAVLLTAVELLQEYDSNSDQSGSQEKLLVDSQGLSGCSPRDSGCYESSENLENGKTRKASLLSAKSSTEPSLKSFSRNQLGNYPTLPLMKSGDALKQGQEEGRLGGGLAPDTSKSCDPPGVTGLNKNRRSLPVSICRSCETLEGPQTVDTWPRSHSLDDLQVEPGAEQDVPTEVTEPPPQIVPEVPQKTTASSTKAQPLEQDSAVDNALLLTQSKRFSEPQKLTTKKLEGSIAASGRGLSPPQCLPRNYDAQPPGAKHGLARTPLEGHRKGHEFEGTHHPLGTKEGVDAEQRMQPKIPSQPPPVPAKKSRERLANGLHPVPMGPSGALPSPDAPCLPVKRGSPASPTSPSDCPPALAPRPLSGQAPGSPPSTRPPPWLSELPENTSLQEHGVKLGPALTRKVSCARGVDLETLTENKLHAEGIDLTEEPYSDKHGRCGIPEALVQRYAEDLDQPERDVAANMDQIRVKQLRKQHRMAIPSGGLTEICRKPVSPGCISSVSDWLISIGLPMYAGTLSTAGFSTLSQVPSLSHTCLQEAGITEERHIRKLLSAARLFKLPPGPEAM
Chain of UniProt Q01974 (Q01974 whole entry, looked up): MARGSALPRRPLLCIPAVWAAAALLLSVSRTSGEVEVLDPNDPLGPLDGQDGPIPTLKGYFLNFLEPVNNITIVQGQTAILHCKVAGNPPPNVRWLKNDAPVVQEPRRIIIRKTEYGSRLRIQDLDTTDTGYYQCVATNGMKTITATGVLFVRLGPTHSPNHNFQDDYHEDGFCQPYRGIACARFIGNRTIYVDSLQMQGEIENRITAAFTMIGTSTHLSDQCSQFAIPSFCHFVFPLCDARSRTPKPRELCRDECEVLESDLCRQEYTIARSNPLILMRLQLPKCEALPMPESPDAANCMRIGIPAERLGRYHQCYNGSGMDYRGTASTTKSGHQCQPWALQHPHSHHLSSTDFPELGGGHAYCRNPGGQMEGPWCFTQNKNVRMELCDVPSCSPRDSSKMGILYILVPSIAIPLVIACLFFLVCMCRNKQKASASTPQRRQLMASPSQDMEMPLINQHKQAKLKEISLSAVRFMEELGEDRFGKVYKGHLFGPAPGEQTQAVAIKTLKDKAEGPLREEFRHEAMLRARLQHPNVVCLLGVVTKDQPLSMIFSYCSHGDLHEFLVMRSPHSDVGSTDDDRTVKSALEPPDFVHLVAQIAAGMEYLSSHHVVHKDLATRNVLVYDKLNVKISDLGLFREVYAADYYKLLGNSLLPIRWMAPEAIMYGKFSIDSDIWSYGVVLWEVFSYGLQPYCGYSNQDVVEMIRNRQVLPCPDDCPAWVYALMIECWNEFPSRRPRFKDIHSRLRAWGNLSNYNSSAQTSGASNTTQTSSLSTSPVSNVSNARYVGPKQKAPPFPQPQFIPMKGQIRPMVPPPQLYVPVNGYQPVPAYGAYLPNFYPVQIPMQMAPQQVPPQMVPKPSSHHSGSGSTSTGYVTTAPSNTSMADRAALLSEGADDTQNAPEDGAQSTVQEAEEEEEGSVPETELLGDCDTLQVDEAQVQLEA
Chain of UniProt Q96D15 (Q96D15 whole entry, looked up): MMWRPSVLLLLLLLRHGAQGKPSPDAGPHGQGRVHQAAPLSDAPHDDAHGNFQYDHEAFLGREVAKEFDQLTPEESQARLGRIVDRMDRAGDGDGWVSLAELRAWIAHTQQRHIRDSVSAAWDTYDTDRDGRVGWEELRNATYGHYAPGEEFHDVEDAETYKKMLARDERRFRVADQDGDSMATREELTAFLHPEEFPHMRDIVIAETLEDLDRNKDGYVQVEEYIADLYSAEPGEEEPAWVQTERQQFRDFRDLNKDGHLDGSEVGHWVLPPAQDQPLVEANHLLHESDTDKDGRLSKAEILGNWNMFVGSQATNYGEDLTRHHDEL
Chain of UniProt Q7L4I2 (Q7L4I2 whole entry, looked up): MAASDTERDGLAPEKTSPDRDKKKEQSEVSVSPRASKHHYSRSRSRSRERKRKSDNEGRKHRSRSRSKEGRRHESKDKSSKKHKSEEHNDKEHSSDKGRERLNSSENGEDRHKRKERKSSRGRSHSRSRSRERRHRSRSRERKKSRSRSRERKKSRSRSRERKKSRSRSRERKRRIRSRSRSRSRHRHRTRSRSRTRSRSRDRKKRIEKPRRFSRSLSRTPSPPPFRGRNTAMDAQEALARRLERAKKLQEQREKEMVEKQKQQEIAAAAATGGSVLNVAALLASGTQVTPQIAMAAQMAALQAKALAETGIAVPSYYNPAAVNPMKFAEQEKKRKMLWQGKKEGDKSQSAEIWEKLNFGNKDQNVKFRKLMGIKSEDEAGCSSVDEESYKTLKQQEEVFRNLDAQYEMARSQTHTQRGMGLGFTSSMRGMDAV
Chain of UniProt Q5T8P6 (Q5T8P6 whole entry, looked up): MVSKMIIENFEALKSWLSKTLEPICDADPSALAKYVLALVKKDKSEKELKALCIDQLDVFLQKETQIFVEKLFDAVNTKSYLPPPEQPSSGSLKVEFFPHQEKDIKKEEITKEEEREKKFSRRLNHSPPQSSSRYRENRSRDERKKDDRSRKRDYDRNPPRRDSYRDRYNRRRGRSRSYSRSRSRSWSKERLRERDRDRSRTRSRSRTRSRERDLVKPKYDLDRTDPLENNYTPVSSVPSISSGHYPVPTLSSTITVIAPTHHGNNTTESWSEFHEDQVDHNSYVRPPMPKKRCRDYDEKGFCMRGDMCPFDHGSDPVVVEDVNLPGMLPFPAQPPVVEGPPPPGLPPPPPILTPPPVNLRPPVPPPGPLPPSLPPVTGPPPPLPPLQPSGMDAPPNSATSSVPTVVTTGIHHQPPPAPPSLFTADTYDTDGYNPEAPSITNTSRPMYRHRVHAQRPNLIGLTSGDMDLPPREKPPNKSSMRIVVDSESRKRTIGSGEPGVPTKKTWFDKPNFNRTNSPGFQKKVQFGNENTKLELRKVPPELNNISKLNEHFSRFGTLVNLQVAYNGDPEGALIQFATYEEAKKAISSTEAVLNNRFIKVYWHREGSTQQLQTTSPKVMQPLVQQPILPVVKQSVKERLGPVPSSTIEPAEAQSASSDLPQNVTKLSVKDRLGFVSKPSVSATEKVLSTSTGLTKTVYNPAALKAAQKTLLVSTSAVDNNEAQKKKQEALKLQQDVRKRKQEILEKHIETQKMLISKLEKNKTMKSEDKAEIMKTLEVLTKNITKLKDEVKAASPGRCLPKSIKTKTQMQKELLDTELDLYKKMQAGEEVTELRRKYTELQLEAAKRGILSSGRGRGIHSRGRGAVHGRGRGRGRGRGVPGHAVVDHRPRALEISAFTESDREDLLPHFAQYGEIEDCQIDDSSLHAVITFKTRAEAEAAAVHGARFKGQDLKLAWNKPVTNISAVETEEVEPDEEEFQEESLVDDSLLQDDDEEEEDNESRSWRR
Chain of UniProt O14796 (O14796 whole entry, looked up): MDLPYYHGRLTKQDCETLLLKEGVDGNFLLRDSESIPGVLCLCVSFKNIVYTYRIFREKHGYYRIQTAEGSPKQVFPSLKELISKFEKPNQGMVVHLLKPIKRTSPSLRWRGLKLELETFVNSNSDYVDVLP

| Target | log2 fold change [1] | log2 fold change (filanesib) | log2 fold change (zotarolimus) | log2 fold change (idasanutlin) | log2 fold change (alisertib) | log2 fold change [2] | log2 fold change (gefitinib) | log2 fold change [3] | log2 fold change (lapatinib) | log2 fold change (pictilisib) | log2 fold change [4] | log2 fold change (crizotinib) | log2 fold change [5] | log2 fold change [6] | log2 fold change (duvelisib) | log2 fold change (gandotinib) | log2 fold change (tozasertib) | log2 fold change [7] | log2 fold change (doramapimod) | log2 fold change (ispinesib) |
| --- | --- | --- | --- | --- | --- | --- | --- | --- | --- | --- | --- | --- | --- | --- | --- | --- | --- | --- | --- | --- |
| ROR2 (UniProt Q01974) | -0.172 | -0.017 | 0.082 | 0 | -0.013 | 0.022 | 0.009 | 0.012 | 0.021 | -0.079 | 0.028 | 0.007 | 0.081 | -0.031 | 0.049 | -0.007 | -0.025 | 0.097 | -0.04 | 0.083 |
| RNASEH2A (UniProt O75792) | 0.029 | -0.005 | 0.034 | -0.007 | -0.016 | 0.049 | -0.013 | 0.031 | -0.029 | 0.234 | 0.106 | -0.134 | -0.045 | -0.032 | 0.011 | 0.156 | -0.028 | 0.029 | -0.023 | -0.001 |
| RCN3 (UniProt Q96D15) | -0.065 | 0.054 | -0.068 | -0.122 | 0 | 0.043 | 0 | 0.132 | -0.025 | 0.087 | -0.016 | -0.028 | -0.02 | -0.041 | -0.022 | 0.029 | -0.087 | -0.058 | 0.092 | -0.033 |
| RSRC2 (UniProt Q7L4I2) | 0.033 | 0.066 | -0.002 | 0.048 | -0.102 | 0.034 | 0.005 | 0.022 | -0.021 | 0.011 | 0.02 | 0.022 | -0.018 | -0.095 | 0.002 | 0.052 | -0.058 | -0.039 | -0.022 | 0.087 |
| SART3, A0A499FI31 | 0.059 | -0.036 | 0.054 | -0.044 | -0.042 | -0.192 | -0.019 | -0.019 | 0.016 | -0.083 | -0.011 | 0.097 | 0.049 | -0.124 | 0.012 | -0.056 | 0.078 | 0.051 | -0.03 | 0.038 |
| RIC8A isoform 3 (UniProt Q9NPQ8) | -0.007 | -0.046 | -0.058 | -0.032 | 0.159 | -0.095 | 0.043 | 0.009 | 0.001 | -0.002 | 0.042 | -0.085 | -0.036 | 0.094 | 0.036 | -0.038 | 0.177 | 0.193 | 0.094 | -0.145 |
| RPS3A (UniProt P61247) | -0.112 | 0.117 | 0.006 | 0.069 | -0.052 | -0.009 | -0.06 | -0.152 | 0.053 | -0.078 | -0.064 | 0.022 | -0.182 | 0.196 | -0.09 | 0.175 | 0.016 | 0.029 | 0.044 | -0.072 |
| RPS27A (UniProt P62979) | -0.084 | 0.215 | 0.009 | 0.129 | -0.041 | -0.066 | -0.076 | -0.185 | -0.006 | -0.13 | 0.05 | 0.053 | -0.229 | 0.088 | -0.218 | 0.347 | 0.013 | 0 | -0.049 | -0.047 |
| SEC23IP (UniProt Q9Y6Y8) | -0.006 | 0 | -0.002 | 0.016 | 0 | -0.065 | 0.009 | -0.096 | 0.035 | -0.006 | 0.142 | -0.238 | 0.055 | 0.039 | 0.021 | -0.212 | -0.002 | 0.074 | 0.043 | -0.166 |
| SACM1L (UniProt Q9NTJ5) | 0.044 | -0.081 | 0.029 | -0.027 | -0.05 | -0.039 | 0.086 | 0.023 | 0.028 | -0.038 | 0.026 | 0 | 0.062 | -0.094 | 0.031 | -0.065 | 0.058 | 0.005 | -0.055 | -0.096 |
| RPS19 (UniProt P39019) | 0 | 0.102 | -0.015 | 0.113 | -0.114 | -0.024 | -0.049 | -0.12 | 0.059 | -0.137 | -0.12 | 0.023 | -0.309 | 0.182 | -0.11 | 0.201 | 0.033 | 0.018 | 0.05 | -0.081 |
| RBM26 isoform 2 (UniProt Q5T8P6) | 0.086 | -0.071 | 0.03 | -0.025 | 0.093 | -0.045 | 0.064 | 0.009 | 0.034 | 0.059 | -0.012 | 0.03 | 0.374 | -0.154 | 0.022 | -0.056 | 0.036 | 0.136 | -0.036 | -0.089 |
| SHCBP1 (UniProt Q8NEM2) | -0.014 | 0.059 | 0.103 | -0.023 | 0.134 | 0.102 | 0 | -0.056 | -0.13 | -0.057 | 0.092 | -0.077 | 0.043 | 0.119 | -0.021 | -0.124 | 0.098 | 0.169 | 0.02 | -0.096 |
| SH2D1B (UniProt O14796) | 0.129 | 0.086 | -0.037 | 0.117 | -0.075 | 0.072 | -0.078 | 0.236 | 0.053 | -0.004 | -0.031 | -0.765 (active) | 0.075 | -0.201 | 0.102 | -0.692 | -0.479 | -0.08 | -0.072 | 0.06 |
| SASH1 (UniProt O94885) | -0.059 | -0.074 | -0.04 | -0.05 | 0.009 | -0.161 | 0.015 | -0.015 | -0.013 | 0.073 | 0.023 | -0.122 | -0.077 | -0.024 | 0.032 | -0.028 | 0.088 | 0.198 | -0.031 | -0.116 |
| SELENOH (UniProt Q8IZQ5) | 0.204 | -0.077 | 0.035 | 0.02 | -0.27 | -0.114 | -0.028 | -0.038 | 0.08 | -0.074 | -0.19 | 0 | -0.014 | -0.022 | -0.101 | -0.12 | -0.008 | -0.051 | -0.018 | 0.036 |
